Results filed as inconclusive are left out. Where a call stands in place of a potency, no number is given. Values without a mark were called inactive. Activity calls are given as the source filed them. The call rests on the fitted dose curve; in most records, active means well fitted inhibition curve with a large enough effect in the repeat runs; inconclusive means weak or mixed curves; inactive means flat fitted curve, though single readings scatter.
Assay: qHTS assay to identify small molecule HDAC inhibitors (AID 1259364); further: top concentration of the series differs between compounds; nearly all actives have a fitted effect of over 45% in size
Settings: HCT-116 HDAC-Glo I/II luminescence, 2 h; series mostly up to 92.4 µM
Source text: U.S. Tox21 Program National Center for Advancing Translational Sciences [NCATS] NIH Chemical Genomics Center [NCGC] U.S. Environmental Protection Agency [EPA] National Institutes of Environmental Health Sciences [NIEHS] National Toxicology Program [NTP] U.S. Food and Drug Administration [FDA] Tox21 Assay Overview: Histone deacetylases (HDACs) are a group of epigenetic enzymes that regulate gene expression by histone deacetylation. HDACs are capable of introducing epigenetic modifications and such aberrations contribute to the onset and progression of several human diseases, thus making HDACs a popular therapeutic target. For identifying endogenous class I/II HDAC inhibitors a homogenous, luminogenic HDAC I/II cell based assay was used to measure the relative activity of class I and II HDACs from cells. Wild type HCT-116 cells were used to screen Tox21 libraries for identifying class I/II HDAC inhibitors.
Tox21 Assay Protocol Summary: HCT-116 cells were dispensed at 1,500 per well in 5uL of culture medium into white solid bottom 1536-well plates (Greiner Bio-One, Monroe, NC) using a Multidrop Combi (Thermo Scientific, Waltham, MA) dispenser. The assay plates were incubated at 37 C and 5% CO2 for an overnight, and then 23nL of compounds dissolved in DMSO and positive control were transferred using a Pintool station (Wako, San Diego, CA). The assay plates were incubated at 37C and 5% CO2 for 2hr. After compound treatment, 4uL of HDAC-Glo reagent (Promega Corporation, Madison, WI) was added to each well of the assay plates using Flying Reagent Dispenser (FRD, Aurora Discovery, San Diego, CA) and incubated the assay plates at room temperature for 30min. The luminescence signal was quantified using a ViewLux plate reader (Perkin Elmer, Shelton, CT).

Row | Compound | Potency | activity change, negative = inhibition
1 | Cc1cc(O)cc2c1O[C@](C)(CCC[C@H](C)CCC[C@H](C)CCCC(C)C)CC2 | inactive | 
2 | CCCCCCCCCCCCN(CCCCCCCCCCCC)CCCCCCCCCCCC | inactive | 
3 | CCc1cccc2c(CCO)c[nH]c12 | inactive | 
4 | CCC(C)S (stereo not given) |  | 0.148% [at 3.27 µM]
5 | C1CN(CCOCCN2CCOCC2)CCO1 | inactive | 
6 | Cc1nc2c([nH]1)c(=O)n(C)c(=O)n2Cc1ccco1 | inactive | 
7 | CCOC(=O)c1cccc(N)c1 | inactive | 
8 | OC(CCN1CCCCC1)(c1ccccc1)C1CC2C=CC1C2 (stereo not given) | inactive | 
9 | CCCc1cc(C(N)=S)ccn1 | inactive | 
10 | O=C1CCCCCCCCCCCN1 | inactive | 
11 | Cc1cccn2c(=O)c(-c3nnn[nH]3)cnc12 |  | -1.21% [at 19 µM]
12 | C[C@](N)(Cc1ccc(O)cc1)C(=O)O |  | -0.294% [at 8.39 µM]
13 | C[C@H](NC(CCc1ccccc1)C(=O)O)C(=O)N1CCC[C@H]1C(=O)O (stereo not given in full) | inactive | 
14 | CCc1nccnc1CC |  | 0.718% [at 19 µM]
15 | CCCCCCCCCCCC | inactive | 
16 | CC/C=C\CC/C=C/C(OCC)OCC | inactive | 
17 | C[N+](C)(C)CC(O)CC(=O)[O-] (stereo not given) | inactive | 
18 | CCN1CCC[C@H]1CNC(=O)c1c(O)c(Cl)cc(Cl)c1OC | inactive | 
19 | COc1nc(N)nc2c1ncn2[C@@H]1O[C@H](CO)[C@@H](O)[C@@H]1O | inactive | 
20 | CCn1ccnc1CC1COc2ccccc2O1 (stereo not given) | inactive | 

Row | Compound | Potency | activity change, negative = inhibition
21 | CC(C)NCC(O)c1ccc(NS(C)(=O)=O)cc1 (stereo not given) | inactive | 
22 | Cc1sccc1Br | inactive | 
23 | CCc1ccc(O)c(OC)c1 | inactive | 
24 | O=C1CCCN1C1CCCCC1 | inactive | 
25 | Cc1[nH]c(=O)c(C#N)cc1-c1ccc2nccn2c1 | inactive | 
26 | CC/C=C\CC/C=C/CO | inactive | 
27 | CCC(C)C1CCCCC1=O (stereo not given) | inactive | 
28 | OCCCC1CCCCC1 | inactive | 
29 | C=C1CC[C@H]2C[C@@H]1C2(C)C | inactive | 
30 | NC(=O)c1ccc(N)cc1 | inactive | 
31 | CCSC(=O)N(CC(C)C)CC(C)C | inactive | 
32 | C=CCOCC(CC)(CO)COCC=C | inactive | 
33 | NC(=O)c1ccc([N+](=O)[O-])cc1 | inactive | 
34 | CN1C(=O)N(C)C(O)C1O (stereo not given) | inactive | 
35 | CC(C(=O)O)c1ccc(CC2CCCC2=O)cc1 (stereo not given) | inactive | 
36 | CCOC(=O)Nc1ccc(NCc2ccc(F)cc2)nc1N | inactive | 
37 | OC1CCCCC1c1ccccc1 (stereo not given) | inactive | 
38 | CCCCOCCOCCOCCCC | inactive | 
39 | COC(=O)CC(C)=O | inactive | 
40 | NS(=O)(=O)c1ccccc1Cl | inactive | 

— PubChem BioAssay (Tox21)
